Our source for the outcome and AC50 values is PubChem BioAssay (EPA / NIEHS).

Activity calls are given as the source filed them. The calls were made as follows: active = hit-call score of the fitted dose curve at least 0.9, where 1 is the maximum; inactive = score below 0.9.

This experiment in a line: APR_HepG2_CellCycleArrest_24hr: Apredica 24-hour HepG2 Assay for Cell Cycle Arrest (AID 2282905).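 Also: cell cycle arrest scored as ratio of 2N to 4N nuclear DNA content.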 To be noted: imaging, actives raise or lower the signal. The method, then: APR_HepG2_24hr is a cell-based, multiplexed-readout assay that uses HepG2, a human liver cell line, with measurements taken at 24 hours after chemical dosing in a 384-well plate.APR_HepG2_CellCycleArrest_24hr is one of 10 assay component(s) measured or calculated from the APR_HepG2_24hr assay. It is designed to make measurements of cell phenotype, a form of morphology reporter, as detected with fluorescence intensity signals by HCS Fluorescent Imaging technology.Data from the assay component APR_HepG2_CellCycleArrest_24hr was analyzed into 1 assay endpoint. This assay endpoint, APR_HepG2_CellCycleArrest_24hr, was analyzed with bidirectional fitting relative to DMSO as the negative control and baseline of activity. Using a type of morphology reporter, measures of all nuclear dna for gain or loss-of-signal activity can be used to understand the signaling at the pathway-level as they relate to the gene . Furthermore, this assay endpoint can be referred to as a primary readout, because this assay has produced multiple assay endpoints where this one serves a signaling function. To generalize the intended target to other relatable targets, this assay endpoint is annotated to the cell cycle intended target family, where the subfamily is arrest.
Cells were treated with dimethyl sulfoxide (DMSO) as a solvent control at a final concentration of 0.5% v/v or with compounds in DMSO with a resulting final DMSO concentration of 0.5% v/v. Compound treatment was done at concentrations of 0.39, 0.78, 1.56, 3.12, 6.24, 12.5, 25, 50, 100, and 200 uM in duplicate on each plate. Cells were treated with compounds for 1, 24, or 72 hr. Carbonyl […] m-chloro-phenylhydrazone (CCCP) and taxol were used as positive controls for mitochondrial function and cytoskeletal stability, respectively; DMSO served as the negative control for this experiment. Cells were fixed by the direct addition of 50 uL formaldehyde in Hank's Balanced Salt Solution (HBSS) to a final concentration of 3.7%. After incubation in the fixation medium for 30 min at room temperature (293-298 K), cells were rinsed twice with HBSS and treated with cell permeabilization buffer (16 uL of 0.5% Triton X-100) for 10 min at room temperature (293-298 K) before labeling. For mitochondrial membrane potential and mitochondrial measurements, pre-fixed cells were incubated with 50 uL of MitoTracker Red CMXRos (Invitrogen) at a concentration of 250 nM for 30 min before fixation. In the remaining cases, post-fixed cells were labeled by incubation with a multiplexed mixture of primary antibodies in HBSS for 60 min at room temperature (293-298 K) to detect immunoreactivity of c-Jun (1:500), phospho-histone H3 (1:100), phospho-histone H2A.x (1:200), p53 (1:400), alpha-tubulin (1:200) and Hoechst 33342 (2 ug/mL). Cells were labeled for multiplexed imaging on two separate plates: a) Hoechst 33342, MitoTracker Red, phospho-histone H3, and alpha-tubulin, and b) Hoechst 33342, phospho-histone H2A.x, and c-Jun. A final rinse with HBSS (50 uL) was performed before analysis. The primary and secondary antibodies for the proteins were phospho-histone H3 (rabbit anti-phospho-histone H3 and FITC-donkey anti-rabbit IgG), phospho-histone H2A.x (mouse anti-phospho-histone H2A.x and FITC-donkey anti-mouse IgG), c-Jun (rabbit anti-phospho-c-Jun and Cy3-donkey anti-rabbit IgG), p53 (sheep anti-p53 and Cy5-donkey anti-sheep IgG), alpha-tubulin (mouse anti-alpha-tubulin and Cy5-donkey anti-mouse IgG). These antibodies are available as the CellCiphr HepG2 assay kit (Millipore).Digital images of each well were captured using a Cellomics ArrayScan VTI (Thermo Scientific Cellomics) (0.8 NA objective, 0.63x optical coupler, and XF-93 filter set) at 20x magnification. The images were acquired using the autofocus feature of the ArrayScan instrument, which entails the following steps. First, the camera focuses on channel 1 (Hoechst 33342), where nuclei are identified. Second, a Z offset of 1 um is used for capturing mitochondria (MitoTracker Red). […]
Take `C=CCc1ccc2c(c1)OCO2`: the call was inactive.
As for `CN(C)[C@@H]1C(=O)C(C(N)=O)=C(O)[C@@]2(O)C(=O)C3=C(O)c4c(O)cccc4[C@@](C)(O)[C@H]3C[C@@H]12`, the call was inactive.
Consider `c1ccc(C2CO2)cc1` (stereo not given), for which the outcome was inactive.
Take `Nc1ccc([N+](=O)[O-])cc1`: the outcome was inactive.
On to `Brc1ccc(Oc2ccccc2)cc1`, for which the outcome was inactive.
As to `O=C(O)C1C2CCC(O2)C1C(=O)O` (stereo not given), the compound was called inactive.
In the case of `Cc1ccc([N+](=O)[O-])cc1`, the call was inactive.
As to `O=C1CCCO1`, the compound was called inactive.
As for `ClC1=C(Cl)[C@]2(Cl)[C@H]3[C@H]([C@@H]4C=C[C@H]3C4)[C@@]1(Cl)C2(Cl)Cl`, the outcome was inactive.
The same measure, in the same setting: the result for `CN(C)C(=O)Nc1ccc(Cl)cc1` reads “inactive”; that for `COC(=O)c1ccccc1N`, “inactive”; that for `CCN(CC)CCO`, “inactive”.
Consider `CCCSC(=O)N(CCC)CCC`, for which the call was inactive.
`CC(C)(C)OOC(=O)c1ccccc1`: the outcome was inactive.
For the compound `c1ccc(N=Nc2ccccc2)cc1`, the concentration at half-maximal activity (AC50) (usually the midpoint of the concentration-response curve, whichever way the signal moves) is 63.1 µM (active).
For the compound `CCC(C)c1ccc(O)cc1` (stereo not given), the outcome was inactive.
In the case of `C1=Cc2cccc3cccc1c23`, the compound was called inactive.
Regarding `Nc1ccc(Oc2ccc(N)cc2)cc1`, the compound was called inactive.
Same read-out and setting: the result for `Cc1ccc(N)c(N)c1` reads “inactive”.
Consider `Nc1ccc(N=Nc2ccccc2)cc1`, for which the AC50 was 75.5 µM (active).
With `[O-][Cl+]O`, the result was inactive.
With `CC(O)CCO` (stereo not given), the result was inactive.
Turning to `Clc1ccc(C(c2ccc(Cl)cc2)C(Cl)(Cl)Cl)cc1`, the compound was called inactive.
As for `CCCCC(CC)COC(=O)c1ccc(C(=O)OCC(CC)CCCC)c(C(=O)OCC(CC)CCCC)c1` (stereo not given), the compound was classed as inactive.
In the case of `CCC12COCN1COC2`, the AC50 was 45.1 µM (active).
Consider `Nc1ccc(Cl)cc1N`, for which the AC50 is 0.162 µM (active).
With `Oc1ccc2ccc3cccc4ccc1c2c34`, the result was inactive.
For the compound `c1ccc2c(c1)oc1ccccc12`, the compound was classed as inactive.
Consider `Cc1cccc(N)c1N`, for which the compound was classed as inactive.
With `OCCCl`, the compound was called inactive.
Take `CCOC(=O)[C@]1(c2ccccc2)Oc2ccccc2[C@@H]1N`: the outcome was inactive.
Take `Clc1ccc(Cl)c(Cl)c1`: the outcome was inactive.
The same measure, in the same setting: with `CS(=O)(=O)NC(=O)c1cc(Oc2ccc(C(F)(F)F)cc2Cl)ccc1[N+](=O)[O-]` the entry was “inactive”; with `OCCCBr`, “inactive”; with `CCOc1cccc(C2(N3CCN(c4ccccc4)CC3)CCC(C)CC2)c1` (stereo not given), “inactive”.
As to `CC(C)(C)OOC(C)(C)CCC(C)(C)OOC(C)(C)C`, the outcome was inactive.
`Cc1cc(N=Nc2ccccc2C)ccc1N`: the AC50 was 100 µM (active).
Same read-out and setting: the result for `O=C(N[C@H](c1ccccc1)[C@@H]1CN2CCC1CC2)c1c(Cl)ccc(C(F)(F)F)c1Cl` reads 60.8 µM (active).
As to `N#CC(Br)(Br)C(N)=O`, the call was inactive.
Same read-out and setting: with `CC(C)N(Cc1ccccc1)C(=O)C(C)(C)C` the entry was “inactive”.
